Assay [1] is described as follows: inhibitors of TNFa-induced NFkB p65 translocation, primary screen, imaging, HUVEC, MLSMR starter and 10KST1 sets (AID 438;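 active = inhibition above 20% together with a positive visual image hit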;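 also: compound added about 3h40 before a 20 min TNFalpha stimulation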;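 as to inhibition: signal is the nuclear over cytoplasmic p65 intensity ratio per well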). The following applies: HUVEC TNFa-induced p65 nuclear translocation; cell count: measured here: nuclei count (cytotoxicity indicator), at 2.08 µM; inhibition: at 2 µM, stronger effect = higher value, 0% TNFa-plus-vehicle, 100% no-TNFa wells.
Assay [2] is described as follows: reduction of polyQ htt aggregates in cells – imaging, exon1htt(103Q)mCFP cells, high-content imaging, primary screen (AID 483;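 active = visual image review flags a hit and inhibition of aggregation exceeds 20%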;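 also: compound exposure lasted 3 days before fixation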;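 as to nuclei count: percent of the per-plate median nuclei count of sample wells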). The conditions noted are these: exon1htt(103Q)mCFP cell line, aggregate imaging, at 2 µM; inhibition of aggregation: stronger effect = higher value; nuclei count: measured here: cell count, toxicity.
Assay [3] can be described thus: endothelial E-selectin expression blockers – imaging, HUVEC, immunofluorescence, MLSMR starter and 10KST1 sets, primary screen (AID 487;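 active = visually confirmed hit in the image check and inhibition above 20%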;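 as to inhibition: signal is fraction of cell area covered by stained E-selectin grains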;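 as to nuclei count: 100% = median nuclei count of all wells on the same plate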). The following applies: HUVEC TNFalpha-induced E-selectin immunofluorescence imaging, at 2 µM; inhibition: stronger effect = higher value; nuclei count: measured here: cell number, toxicity.
Assay [4] concerns the target Voltage-gated potassium channel subunit beta-2 (Rattus norvegicus) (UniProt P62483). The assay can be described thus: inhibitors of rat Kvbeta2 reductase activity – biochemical, NADPH fluorescence, primary screen (AID 622;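 active = fluorescence slope higher than the sample average by over 3 SD, cut at about -0.22 in these data, passing the limit was not always enough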;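 also: slope of raw intensity against log time taken from 70 to 1610 s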). The following applies: recombinant KvBeta, 4-cyanobenzaldehyde reduction, at 10 µM, stronger effect = higher value.
Assay [5] has the same target. The assay can be described thus: enhancers of rat Kvbeta2 NADPH turnover – biochemical, NADPH fluorescence, primary screen (AID 623;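 active = NADPH fluorescence slope more negative than the mean of all samples by about 3 SD, 99.7% confidence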;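 also: fluorescence intensity change per second fitted from 20 to 320 s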). The conditions noted are these: Recombinant KvBeta, NADPH fluorescence decrease slope, 10 min; at 10 µM; stronger effect = lower value.
Assay [6] concerns the target Alpha-2C adrenergic receptor (Homo sapiens) (UniProt P18825). Put plainly: compounds altering alpha2C-coupled GIRK flux – cell-based, HEK293 alpha2C/GIRK1/2, thallium flux, primary screen (AID 624;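 active = fluorescence slope after compound addition differing from the mean of all screened samples at 99.7% confidence, in either direction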;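 also: slope of fluorescence ratio to pre-addition baseline per second over 15 to 24 s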). The following applies: thallium flux BTC fluorescence, at 10 µM, actives lie on both sides.
The nature of assay [7]: blockers of RIG-like receptor reporter activation – cell-based, Sendai virus stimulus, luciferase, 10K MLSCN set, TLR/RLR signaling modifier project, primary screen (AID 602276).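 Also: firefly luciferase from ISG56 promoter only with Renilla not read in this screen; 0% = Sendai virus plus DMSO and 100% = medium plus DMSO without virus.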 The conditions noted are these: HEK293 RL24 IRF3 luciferase reporter, at 10 µM, stronger effect = higher value.
Assay [8] is described as follows: TLR3 IRF3 reporter activation blockers – cell-based, poly I:C stimulus, luciferase, 10K MLSCN set, primary screen (AID 602277;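 active = inhibition of the reporter signal at or above 50%; inactive = inhibition below 50%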). The conditions noted are these: HEK293-TLR3 RL24 IRF3 luciferase reporter, at 10 µM, stronger effect = higher value. (In general: A reporter such as luciferase makes a cellular process visible.)

Each structure is given as a SMILES string. Active and inactive are the calls of the source.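 The calls were made as follows, unless noted: active = inhibition at or above 50% at 10 µM; inactive = inhibition below 50%.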

Chain of Alpha-2C adrenergic receptor (Homo sapiens) (P18825 whole entry, looked up): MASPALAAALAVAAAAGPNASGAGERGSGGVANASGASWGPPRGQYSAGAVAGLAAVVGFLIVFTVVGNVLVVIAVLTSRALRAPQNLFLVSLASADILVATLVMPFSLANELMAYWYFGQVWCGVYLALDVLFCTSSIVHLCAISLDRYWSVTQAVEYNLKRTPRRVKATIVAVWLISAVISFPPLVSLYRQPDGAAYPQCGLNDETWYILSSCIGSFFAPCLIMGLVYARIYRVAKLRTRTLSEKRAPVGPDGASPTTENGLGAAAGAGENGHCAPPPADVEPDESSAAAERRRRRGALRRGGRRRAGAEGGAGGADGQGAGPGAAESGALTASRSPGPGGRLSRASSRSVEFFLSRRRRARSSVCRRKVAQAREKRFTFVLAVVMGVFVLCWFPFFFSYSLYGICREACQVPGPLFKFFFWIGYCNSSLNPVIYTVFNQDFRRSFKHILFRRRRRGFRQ
Chain of Voltage-gated potassium channel subunit beta-2 (Rattus norvegicus) (P62483 whole entry, looked up): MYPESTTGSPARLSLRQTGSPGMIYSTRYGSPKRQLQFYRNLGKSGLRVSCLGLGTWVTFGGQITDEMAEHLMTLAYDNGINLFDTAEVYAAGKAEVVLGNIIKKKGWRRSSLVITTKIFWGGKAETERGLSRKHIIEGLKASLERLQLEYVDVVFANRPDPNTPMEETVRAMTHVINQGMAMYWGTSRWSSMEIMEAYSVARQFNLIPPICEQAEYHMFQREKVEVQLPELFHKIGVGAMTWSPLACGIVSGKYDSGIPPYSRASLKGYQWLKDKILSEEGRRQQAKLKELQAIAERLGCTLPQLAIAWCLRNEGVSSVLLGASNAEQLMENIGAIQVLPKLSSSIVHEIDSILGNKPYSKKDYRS

The inhibition is the drop in the measured response relative to a control, in per cent. As for `CCn1c(SCC(=O)c2ccc(F)cc2)nnc1-c1ccoc1C`, the cell count in assay [1] was 423. Further, the inhibition in assay [1] was -19.4% (inactive); in assay [3] it was -50.4% (inactive); in assay [7], 6.99% (inactive); in assay [8] it was 11.7% (inactive). Besides, the inhibition of aggregation in assay [2] was -1.3% (inactive). In addition, the values for the nuclei count in assay [2] and in assay [3] were 78% and 103%, respectively. The fluorescence slope in assay [4] is -0.607 (inactive). In addition, the NADPH fluorescence slope in assay [5] was 1.4e-05 (inactive). Further, the slope in assay [6] was 0.00696 (inactive).
With `COC(=O)C1(C)NC(c2cccs2)C2C(=O)N(c3ccccc3F)C(=O)C21` (stereo not drawn), the cell count in assay [1] worked out at 334. Besides, the inhibition in assay [1] is 2.8% (inactive); in assay [3], -24.7% (inactive); in assay [7] it was -3.44% (inactive); in assay [8], -0.188% (inactive). Besides, the inhibition of aggregation in assay [2] is -16.9% (inactive). The nuclei count in assay [2] is 101%; in assay [3] it was 119%. For the same compound, the fluorescence slope in assay [4] is -0.52 (inactive). Besides, in assay [5], the NADPH fluorescence slope was 2.7e-06 (inactive). Besides, the slope in assay [6] is 0.00503 (inactive).
As for `O=C(NCc1ccco1)c1cccn2c(=O)c3sccc3nc12`, the cell count in assay [1] was 452. For the same compound, the inhibition was -1.9% (inactive) in assay [1], 19.6% (inactive) in assay [3], -2.36% (inactive) in assay [7] and -2.82% (inactive) in assay [8]. The inhibition of aggregation in assay [2] is -0.8% (inactive). Besides, the nuclei count was found to be 96% in assay [2] and 101% in assay [3]. Besides, the fluorescence slope in assay [4] is -0.112 (inactive). In assay [5], the NADPH fluorescence slope is -7.3e-06 (inactive). Further, in assay [6], the slope was 0.00303 (inactive).
In the case of `CCn1c(=O)c(=O)[nH]c2cc(C(=O)N3CCN(c4ccccc4F)CC3)ccc21`, the cell count in assay [1] was 688. For the same compound, the inhibition is -6.1% (inactive) in assay [1], -16.5% (inactive) in assay [3], 5.11% (inactive) in assay [7] and 6.91% (inactive) in assay [8]. For the same compound, the inhibition of aggregation in assay [2] was -40.8% (inactive). Also, the nuclei count in assay [2] is 81.5%; in assay [3], 110%. Further, the fluorescence slope in assay [4] is -0.594 (inactive). Also, the NADPH fluorescence slope in assay [5] was -3e-05 (inactive). Moreover, the slope in assay [6] is 0.0083 (inactive).
Take `CCOC(=O)N1CCC(n2c(=S)[nH]c3cc(OC)c(OC)cc3c2=O)CC1`: the cell count in assay [1] turned out to be 471. Further, the inhibition in assay [1] is 4.8% (inactive); in assay [3], -6.8% (inactive); in assay [7] it was 14.4% (inactive); in assay [8], 23.2% (inactive). For the same compound, in assay [2], the inhibition of aggregation was -23.4% (inactive). The nuclei count in assay [2] is 108%; in assay [3], 105%. For the same compound, in assay [4], the fluorescence slope is -0.631 (inactive). Moreover, in assay [5], the NADPH fluorescence slope was 4.7e-05 (inactive). Moreover, in assay [6], the slope is 0.00633 (inactive).
In the case of `O=C(CSc1nc(N2CCCCC2)nc(N2CCCCC2)n1)Nc1nccs1`, the cell count in assay [1] is 280. The inhibition is -7% (inactive) in assay [1], -32.8% (inactive) in assay [3], 1.6% (inactive) in assay [7] and 52.4% (active) in assay [8]. For the same compound, the inhibition of aggregation in assay [2] is 5.5% (inactive). Further, the nuclei count in assay [2] was 96.9%; in assay [3], 72.8%. Further, the fluorescence slope in assay [4] was -0.531 (inactive). Also, in assay [5], the NADPH fluorescence slope was 7.9e-06 (inactive). Also, in assay [6], the slope is 0.00662 (inactive).
On to `N#Cc1c(NCc2ccccc2)ccnc1NCc1cccnc1`, for which, in assay [1], the cell count is 720. The inhibition was 2.9% (inactive) in assay [1], 67.5% (active) in assay [3], -0.363% (inactive) in assay [7] and -44.8% (inactive) in assay [8]. In addition, in assay [2], the inhibition of aggregation was -8.3% (inactive). Further, the nuclei count was 104% in assay [2] and 80.8% in assay [3]. In addition, in assay [4], the fluorescence slope is -0.288 (inactive). In assay [5], the NADPH fluorescence slope was -6.2e-05 (inactive). Moreover, the slope in assay [6] was 0.00541 (inactive).
`Cc1cc2ccccc2c(=O)n1CC(=O)N(C)c1ccc(F)cc1`: the cell count in assay [1] came to 629. For the same compound, the inhibition in assay [1] was -4.7% (inactive); in assay [3], -74.2% (inactive); in assay [7], 2.03% (inactive); in assay [8], 9.91% (inactive). In assay [2], the inhibition of aggregation is -4.1% (inactive). The nuclei count in assay [2] was 98%; in assay [3], 103%. Moreover, the fluorescence slope in assay [4] is -0.353 (inactive). Also, the NADPH fluorescence slope in assay [5] is -5.6e-05 (inactive). Also, the slope in assay [6] was 0.00579 (inactive).
In the case of `CCOC(=O)CNC(=O)Nc1nnc(-c2ccc(OCC)cc2)o1`, the cell count in assay [1] is 486. The inhibition was -30.9% (inactive) in assay [1], -12.6% (inactive) in assay [3], -14.6% (inactive) in assay [7] and -13.9% (inactive) in assay [8]. In addition, in assay [2], the inhibition of aggregation is 3.3% (inactive). Further, the nuclei count in assay [2] worked out at 91.3%; in assay [3], 103%. The fluorescence slope in assay [4] was -0.591 (inactive). Besides, the NADPH fluorescence slope in assay [5] is 2.1e-05 (inactive). The slope in assay [6] is 0.00589 (inactive).
As to `O=C(CSc1nc2ccsc2c(=O)n1NC(=O)c1ccccc1)Nc1nccs1`, the cell count in assay [1] worked out at 414. The inhibition is 3.2% (inactive) in assay [1], -134% (inactive) in assay [3], -7.17% (inactive) in assay [7] and 0.179% (inactive) in assay [8]. The inhibition of aggregation in assay [2] is 4% (inactive). Besides, the values for the nuclei count in assay [2] and in assay [3] were 98.2% and 101%, respectively. In addition, in assay [4], the fluorescence slope is -0.342 (inactive). Besides, in assay [5], the NADPH fluorescence slope was -7e-06 (inactive). In addition, the slope in assay [6] was 0.00492 (inactive).
Turning to `CC(=O)Nc1ccc(OCC(O)CN2CCN(c3cccc(Cl)c3)CC2)cc1` (stereo not drawn), the cell count in assay [1] amounted to 469. Moreover, the inhibition in assay [1] is 7% (inactive); in assay [3], -27.1% (inactive); in assay [7], 3.23% (inactive); in assay [8] it was 21.4% (inactive). Also, the inhibition of aggregation in assay [2] was -19.8% (inactive). The nuclei count in assay [2] and in assay [3] was 115% each time. Besides, the fluorescence slope in assay [4] was -0.481 (inactive). In assay [5], the NADPH fluorescence slope is -4.2e-05 (inactive). Moreover, in assay [6], the slope was 0.00626 (inactive).
As for `CCOC(=O)c1ccc(Oc2cc(C)nc(SC)n2)cc1`, the cell count in assay [1] was 484. In addition, the inhibition is 10.1% (inactive) in assay [1], -192% (inactive) in assay [3], 15.8% (inactive) in assay [7] and 19.9% (inactive) in assay [8]. The inhibition of aggregation in assay [2] is 13.3% (inactive). Also, the values for the nuclei count in assay [2] and in assay [3] were 117% and 134%, respectively. In addition, the fluorescence slope in assay [4] is -0.47 (inactive). The NADPH fluorescence slope in assay [5] was -9.6e-06 (inactive). The slope in assay [6] was 0.00614 (inactive).
For `Cc1oc(-c2ccc(Cl)cc2)cc1-c1nn2c(-c3ccoc3C)nnc2s1`, in assay [1], the cell count came out at 644. The inhibition in assay [1] was -3.9% (inactive); in assay [3], -24.2% (inactive); in assay [7], 19.8% (inactive); in assay [8], 23% (inactive). In addition, in assay [2], the inhibition of aggregation was -0.4% (inactive). Further, the nuclei count in assay [2] was determined as 94.6%; in assay [3], 105%. Moreover, the fluorescence slope in assay [4] was -0.497 (inactive). Also, in assay [5], the NADPH fluorescence slope is -3.8e-05 (inactive). The slope in assay [6] was 0.00371 (inactive).

Values taken from PubChem BioAssay.
